A number with no mark means an inactive call. Results filed as inconclusive are left out. Entries that show only a call come without a potency. Activity calls are given as the source filed them. Unless noted, calls come from the whole dose curve; as a rule, active = well fitted curve in the direction sought with a large enough effect in the repeat runs; inconclusive = weak or mixed curves; inactive = no such curve, though single readings can be large; an effect the other way counts as inactive or inconclusive.
Legend:
[1] = qHTS assay to identify small molecule agonists of the TGF-beta/Smad signaling pathway - cell viability counter screen (AID 1346829); note: top concentration of the series differs between compounds; nearly all actives have a fitted effect of over 45% in size
Method in brief: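 SBE-bla HEK 293T cells plated overnight, compound exposure 5 hr at 37 C. Viability read in the same wells by CellTiter-Glo luminescence after 30 min at room temperature, following the beta-lactamase read.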

[2] = qHTS assay to identify small molecule agonists of the TGF-beta/Smad signaling pathway (AID 1346859; active = well fitted activation curve with a large enough effect in the signal ratio in the repeat runs, not every such curve was filed as active; the % refers to the signal ratio; note: series mostly up to about 77 µM)
Method in brief: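 Beta-lactamase reporter activity downstream of Smad binding elements was measured in stably transfected HEK 293T cells; compounds were incubated for 5 hr, substrate for 2 hr at room temperature.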

[3] = target: Thyrotropin-releasing hormone receptor (Homo sapiens) (UniProt P34981); assay: qHTS assay to identify small molecule agonists of the thyrotropin-releasing hormone receptor (TRHR) signaling pathway (AID 1346891; calls by dose curve;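 note: HEK293 cells expressing TRHR with calcium dye readout; series mostly up to about 58 µM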)
Method in brief: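 Overnight-plated (18 h, 37 °C, 5% CO2) TRHR-Hek293 cells; 2 h calcium dye at 37 °C; compound in DMSO; 3-min kinetic fluorescence read.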

[4] = Human pregnane X receptor (PXR) small molecule agonists, qHTS cell viability counter screen (AID 1346977); note: nearly all actives have a fitted effect of over 50% in size
Method in brief: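 After a 5hr pre-incubation, PXR-Luc HepG2 cells received compounds plus positive control in DMSO and were kept 24hr at 37C. Cell viability was quantified by fluorescence from CellTiter-Fluor added for the final hour.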

[5] = Caspase-3/7 induction in HepG2 cells by small molecules, qHTS assay (AID 1346978); note: nearly all actives have a fitted effect of over 15% in size
Method in brief: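 Caspase-3/7 induction was measured by Caspase-Glo 3/7 luminescence (30 min, room temperature) after a 17 hr compound exposure of wild-type HepG2 cells seeded at 2,000 per well and pre-incubated 5 hr.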

[6] = Caspase-3/7 induction in CHO-K1 cells by small molecules, qHTS cell viability counter screen (AID 1346979); note: nearly all actives have a fitted effect of over 35% in size
Method in brief: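 Multiplexed with Caspase-Glo 3/7 in CHO-K1 cells, this counter screen added CellTiter-Fluor after 16hr of compound exposure and recorded fluorescence 1hr later.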

[7] = Caspase-3/7 induction in CHO-K1 cells by small molecules, qHTS assay (AID 1346980); note: nearly all actives have a fitted effect of over 15% in size
Method in brief: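 Luminescent Caspase-Glo 3/7 read (30min, room temperature) quantified apoptosis induction. Cells were wild-type CHO-K1, treated with compound for 17hr at 37 C and 5% CO2.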

[8] = Caspase-3/7 induction in HepG2 cells by small molecules, qHTS cell viability counter screen (AID 1346981); note: series mostly up to about 92 µM; nearly all actives have a fitted effect of over 30% in size
Method in brief: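 Multiplexed with the caspase-3/7 assay: HepG2 cells, 16 hr compound treatment, CellTiter-Fluor viability detection by fluorescence.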

[9] = target: Nuclear receptor subfamily 1 group I member 2 (Homo sapiens) (UniProt O75469); assay: Human pregnane X receptor (PXR) small molecule agonists, qHTS assay (AID 1346982); note: nearly all actives have a fitted effect of over 35% in size
Method in brief: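 We seeded PXR-Luc HepG2 cells in assay medium containing 5% charcoal-stripped FBS, added compounds 5 hr later, incubated 24 hr, and read luminescence with ONE-Glo reagent.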

[10] = target: Cytochrome P450 2C19 (Homo sapiens) (UniProt P33261); assay: Cytochrome P450 Family 2 Subfamily C Member 19 (CYP2C19) small molecule antagonists: luciferase reporter qHTS assay (AID 1671197); note: nearly all actives have a fitted effect of over 65% in size; note: potency is the fitted concentration of half-maximal effect
Method in brief: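 P450-Glo CYP2C19 system: enzyme-substrate mix with compound 10 min at room temperature, then NADPH regeneration solution, 1 h at 37C. Proluciferin-to-luciferin conversion detected by luminescence after 20 min with detection reagent; ketoconazole as positive control.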

[11] = target: Cytochrome P450 1A2 (Homo sapiens) (UniProt P05177); assay: Cytochrome P450 Family 1 Subfamily A Member 2 (CYP1A2) small molecule antagonists: luciferase reporter qHTS assay (AID 1671199); note: nearly all actives have a fitted effect of over 50% in size; note: potency is the fitted concentration of half-maximal effect
Method in brief: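 CYP1A2 turnover of a luminogenic substrate was quantified after 1 h with NADPH regeneration at room temperature. Furafylline served as positive control.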

[12] = target: Voltage-gated inwardly rectifying potassium channel KCNH2 (Homo sapiens) (UniProt Q12809); assay: Human Ether-a-go-go-Related Gene (hERG) channel small molecule antagonists: fluorescence cell-based qHTS assay (AID 1671200);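 note: hERG-expressing U2OS cells given a thallium stimulus after FluxOR II dye loading; series mostly up to about 77 µM; nearly all actives have a fitted effect of over 50% in size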
Method in brief: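 Cell line hERG-U2OS; dye FluxOR II, 1 h RT dark; Tl+ stimulus; ex 480/em 540 nm, read each second for 2 min.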

[13] = target: Cytochrome P450 3A4 (Homo sapiens) (UniProt P08684); assay: Cytochrome P450 Family 3 Subfamily A Member 4 (CYP3A4) small molecule antagonists: luciferase reporter qHTS assay (AID 1671201); note: nearly all actives have a fitted effect of over 50% in size; note: potency is the fitted concentration of half-maximal effect
Method in brief: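 Room-temperature assay throughout: 10 min compound–enzyme/substrate preincubation, 1 h reaction after NADPH regeneration solution, 20 min detection. Luciferin formed from proluciferin substrate is quantified by luminescence.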

[14] = target: Thyrotropin-releasing hormone receptor (Homo sapiens) (UniProt P34981); assay: qHTS assay to identify small molecule antagonists of the thyrotropin-releasing hormone receptor (TRHR) signaling pathway (AID 1346877; active = well fitted inhibition curve with a large enough effect in the repeat runs, not every such curve was filed as active; note: series mostly up to about 51 µM)
Method in brief: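 Screening used HEK293 cells engineered with TRHR, with a brief 5 min room-temperature compound exposure preceding addition of TRH to 1 nM. The read-out was kinetic calcium-dye fluorescence, concentration-response from 15 doses in triplicate.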

[15] = target: Cytochrome P450 2D6 (Homo sapiens) (UniProt P10635); assay: Cytochrome P450 Family 2 Subfamily D Member 6 (CYP2D6) small molecule antagonists: luciferase reporter qHTS assay (AID 1671196)
Method in brief: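 Luminescence (RLU), read 20 min after detection reagent, indicated CYP2D6 conversion of proluciferin to luciferin during a 1 h NADPH-dependent reaction at room temperature.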

[16] = target: Cytochrome P450 2C9 (Homo sapiens) (UniProt P11712); assay: Cytochrome P450 Family 2 Subfamily C Member 9 (CYP2C9) small molecule antagonists: luciferase reporter qHTS assay (AID 1671198); note: nearly all actives have a fitted effect of over 50% in size; note: potency is the fitted concentration of half-maximal effect
Method in brief: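 Enzyme-substrate mix preincubated with compound 10 min at room temperature; reaction started with NADPH regeneration solution, 1 h 37C. Luminescent luciferin product read after 20 min detection reagent.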

[17] = target: Nuclear receptor subfamily 1 group I member 2 (Rattus norvegicus) (UniProt Q9R1A7); assay: Rat pregnane X receptor (rPXR) activation by small molecules, qHTS assay (AID 1346983); details: rPXR luciferase reporter cells, One-Glo luminescence, 24 h; max activation: active compounds read high; note: nearly all actives have a fitted effect of over 20% in size
Method in brief: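 Luminescent readout (One-Glo luciferase, 30 min room temperature) followed 24 hr compound treatment at 37 C of rPXR cells plated 2,000 per well and preincubated 5hr; qHTS format with compounds delivered in DMSO.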

[18] = target: Nuclear receptor subfamily 1 group I member 2 (Homo sapiens) (UniProt O75469); assay: CYP3A4 induction through human pregnane X receptor (PXR) by small molecules, qHTS assay (AID 1346984); note: nearly all actives have a fitted effect of over 40% in size
Method in brief: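 qHTS, concentration-response format: HepG2 DPX-2 line, PXR/CYP3A4-luc. Exposure 24 h, 37C. Substrate Luciferin-IPA 3uM final, 3 h. Detection One-Glo, 30 min RT.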

[19] = target: Nuclear receptor subfamily 1 group I member 2 (Homo sapiens) (UniProt O75469); assay: Human pregnane X receptor (PXR) activation by small molecules, qHTS assay (AID 1346985); note: nearly all actives have a fitted effect of over 40% in size
Method in brief: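 DPX-2 cells (HepG2 co-transfected with a PXR response element and a CYP3A4-promoter luciferase construct) were seeded at 2,000 per well, rested 5 hr at 37C, then exposed to DMSO-dissolved compounds for 24 hr. Activation was read as luciferase luminescence.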

Cytochrome P450 3A4 (Homo sapiens), sequence (P08684 whole entry, looked up): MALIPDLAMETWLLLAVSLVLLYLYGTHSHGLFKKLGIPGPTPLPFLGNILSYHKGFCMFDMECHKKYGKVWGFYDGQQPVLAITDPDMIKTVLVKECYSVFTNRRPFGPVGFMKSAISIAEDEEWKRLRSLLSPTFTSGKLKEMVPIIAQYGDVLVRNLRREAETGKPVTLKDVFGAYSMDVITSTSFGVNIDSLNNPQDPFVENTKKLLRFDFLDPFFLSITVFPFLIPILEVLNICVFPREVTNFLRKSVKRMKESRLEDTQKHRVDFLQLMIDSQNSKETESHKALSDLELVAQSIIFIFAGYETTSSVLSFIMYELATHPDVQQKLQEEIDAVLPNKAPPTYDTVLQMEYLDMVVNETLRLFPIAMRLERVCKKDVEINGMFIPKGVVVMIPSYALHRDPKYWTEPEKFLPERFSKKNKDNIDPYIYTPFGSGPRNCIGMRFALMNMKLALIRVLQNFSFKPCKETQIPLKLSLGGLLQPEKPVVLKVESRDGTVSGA
Nuclear receptor subfamily 1 group I member 2 (Homo sapiens), sequence (O75469 whole entry, looked up): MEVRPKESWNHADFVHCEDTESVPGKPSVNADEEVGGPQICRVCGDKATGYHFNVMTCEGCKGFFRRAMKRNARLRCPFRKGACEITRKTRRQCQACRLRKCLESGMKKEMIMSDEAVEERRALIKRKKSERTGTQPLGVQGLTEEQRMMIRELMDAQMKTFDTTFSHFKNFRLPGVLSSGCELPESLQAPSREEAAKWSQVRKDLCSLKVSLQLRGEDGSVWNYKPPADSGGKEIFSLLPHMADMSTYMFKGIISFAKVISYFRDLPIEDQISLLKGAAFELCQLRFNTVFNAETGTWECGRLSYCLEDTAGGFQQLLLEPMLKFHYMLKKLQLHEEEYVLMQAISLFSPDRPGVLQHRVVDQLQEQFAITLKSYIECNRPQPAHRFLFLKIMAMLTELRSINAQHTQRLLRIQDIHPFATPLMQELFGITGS
Cytochrome P450 1A2 (Homo sapiens), sequence (P05177 whole entry, looked up): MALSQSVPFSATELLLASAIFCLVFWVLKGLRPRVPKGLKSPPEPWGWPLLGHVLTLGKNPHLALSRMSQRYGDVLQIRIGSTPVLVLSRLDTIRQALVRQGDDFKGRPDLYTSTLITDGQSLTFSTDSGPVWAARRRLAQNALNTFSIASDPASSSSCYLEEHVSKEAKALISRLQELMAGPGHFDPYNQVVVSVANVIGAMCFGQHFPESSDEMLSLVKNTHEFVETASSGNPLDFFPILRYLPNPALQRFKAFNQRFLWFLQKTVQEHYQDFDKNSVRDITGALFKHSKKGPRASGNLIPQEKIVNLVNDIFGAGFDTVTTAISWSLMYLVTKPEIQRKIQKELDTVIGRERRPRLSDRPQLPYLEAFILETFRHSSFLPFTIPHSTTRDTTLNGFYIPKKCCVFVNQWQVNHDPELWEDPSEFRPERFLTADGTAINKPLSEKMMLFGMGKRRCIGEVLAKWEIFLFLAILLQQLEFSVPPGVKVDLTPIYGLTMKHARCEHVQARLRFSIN
Cytochrome P450 2D6 (Homo sapiens), sequence (P10635 whole entry, looked up): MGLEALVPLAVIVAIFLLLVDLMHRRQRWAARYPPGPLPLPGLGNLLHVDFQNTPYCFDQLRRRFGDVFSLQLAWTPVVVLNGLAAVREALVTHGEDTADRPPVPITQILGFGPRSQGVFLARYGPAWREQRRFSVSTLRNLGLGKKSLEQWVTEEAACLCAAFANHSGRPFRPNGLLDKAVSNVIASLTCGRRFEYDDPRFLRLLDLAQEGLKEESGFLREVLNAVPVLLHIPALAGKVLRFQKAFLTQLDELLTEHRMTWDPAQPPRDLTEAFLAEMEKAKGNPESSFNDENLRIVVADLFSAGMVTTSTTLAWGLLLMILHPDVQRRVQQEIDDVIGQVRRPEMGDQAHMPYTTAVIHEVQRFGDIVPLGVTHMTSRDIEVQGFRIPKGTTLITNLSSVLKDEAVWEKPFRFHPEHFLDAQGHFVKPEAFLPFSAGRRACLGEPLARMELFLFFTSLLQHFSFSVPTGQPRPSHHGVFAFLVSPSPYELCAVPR
Cytochrome P450 2C19 (Homo sapiens), sequence (P33261 whole entry, looked up): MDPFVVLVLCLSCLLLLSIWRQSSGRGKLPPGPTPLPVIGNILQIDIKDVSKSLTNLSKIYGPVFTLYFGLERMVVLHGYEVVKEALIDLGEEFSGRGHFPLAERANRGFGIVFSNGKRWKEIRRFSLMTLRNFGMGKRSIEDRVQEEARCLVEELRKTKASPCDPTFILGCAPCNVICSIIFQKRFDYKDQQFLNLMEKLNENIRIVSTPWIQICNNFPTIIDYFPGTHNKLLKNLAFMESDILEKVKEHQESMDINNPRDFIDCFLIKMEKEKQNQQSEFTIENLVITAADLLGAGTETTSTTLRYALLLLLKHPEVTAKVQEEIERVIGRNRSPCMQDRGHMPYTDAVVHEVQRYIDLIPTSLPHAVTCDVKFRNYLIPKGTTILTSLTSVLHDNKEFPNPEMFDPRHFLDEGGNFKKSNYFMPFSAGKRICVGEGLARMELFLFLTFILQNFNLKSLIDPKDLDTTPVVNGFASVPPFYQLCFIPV
Voltage-gated inwardly rectifying potassium channel KCNH2 (Homo sapiens), sequence (Q12809 whole entry, looked up): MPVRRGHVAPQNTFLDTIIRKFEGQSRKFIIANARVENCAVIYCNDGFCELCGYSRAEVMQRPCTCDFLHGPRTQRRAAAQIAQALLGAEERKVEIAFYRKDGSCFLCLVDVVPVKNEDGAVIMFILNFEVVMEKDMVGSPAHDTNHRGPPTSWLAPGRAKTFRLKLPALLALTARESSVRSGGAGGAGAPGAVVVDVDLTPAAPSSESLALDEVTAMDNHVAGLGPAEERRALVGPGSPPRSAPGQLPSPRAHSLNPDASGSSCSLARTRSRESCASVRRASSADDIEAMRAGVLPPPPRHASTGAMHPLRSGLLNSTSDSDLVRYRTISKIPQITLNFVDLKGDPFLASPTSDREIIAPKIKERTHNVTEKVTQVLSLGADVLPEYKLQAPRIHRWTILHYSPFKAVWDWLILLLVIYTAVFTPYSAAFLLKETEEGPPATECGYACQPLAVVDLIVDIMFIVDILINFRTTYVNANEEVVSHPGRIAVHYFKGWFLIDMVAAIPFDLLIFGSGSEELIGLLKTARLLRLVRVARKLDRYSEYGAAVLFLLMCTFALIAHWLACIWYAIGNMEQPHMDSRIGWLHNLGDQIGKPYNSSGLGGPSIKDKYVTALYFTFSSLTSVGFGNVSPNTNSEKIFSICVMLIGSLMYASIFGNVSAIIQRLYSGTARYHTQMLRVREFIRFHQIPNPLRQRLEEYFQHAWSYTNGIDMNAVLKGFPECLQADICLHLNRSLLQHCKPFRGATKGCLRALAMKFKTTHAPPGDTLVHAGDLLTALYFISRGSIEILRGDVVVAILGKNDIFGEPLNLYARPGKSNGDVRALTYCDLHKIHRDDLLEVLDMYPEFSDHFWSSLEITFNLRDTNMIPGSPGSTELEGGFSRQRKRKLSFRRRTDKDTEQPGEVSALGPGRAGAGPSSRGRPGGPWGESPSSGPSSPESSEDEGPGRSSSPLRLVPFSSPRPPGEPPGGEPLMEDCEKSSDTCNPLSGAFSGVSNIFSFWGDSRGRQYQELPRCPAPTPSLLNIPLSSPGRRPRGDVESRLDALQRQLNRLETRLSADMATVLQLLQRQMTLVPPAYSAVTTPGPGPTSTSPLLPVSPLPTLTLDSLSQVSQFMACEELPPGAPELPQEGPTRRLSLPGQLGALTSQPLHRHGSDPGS
Cytochrome P450 2C9 (Homo sapiens), sequence (P11712 whole entry, looked up): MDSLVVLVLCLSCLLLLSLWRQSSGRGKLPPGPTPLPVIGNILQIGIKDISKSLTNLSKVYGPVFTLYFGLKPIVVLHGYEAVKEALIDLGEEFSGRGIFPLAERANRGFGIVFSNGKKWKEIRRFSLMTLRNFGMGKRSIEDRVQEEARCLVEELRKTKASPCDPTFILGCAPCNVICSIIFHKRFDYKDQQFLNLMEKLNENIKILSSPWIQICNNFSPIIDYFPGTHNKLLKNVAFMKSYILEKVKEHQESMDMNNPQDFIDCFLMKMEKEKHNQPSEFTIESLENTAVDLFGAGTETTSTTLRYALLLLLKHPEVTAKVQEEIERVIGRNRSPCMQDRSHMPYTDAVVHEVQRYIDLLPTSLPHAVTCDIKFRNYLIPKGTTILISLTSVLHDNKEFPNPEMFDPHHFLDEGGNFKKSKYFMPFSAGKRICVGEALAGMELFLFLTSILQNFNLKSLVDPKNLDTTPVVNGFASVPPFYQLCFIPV
Thyrotropin-releasing hormone receptor (Homo sapiens), sequence (P34981 whole entry, looked up): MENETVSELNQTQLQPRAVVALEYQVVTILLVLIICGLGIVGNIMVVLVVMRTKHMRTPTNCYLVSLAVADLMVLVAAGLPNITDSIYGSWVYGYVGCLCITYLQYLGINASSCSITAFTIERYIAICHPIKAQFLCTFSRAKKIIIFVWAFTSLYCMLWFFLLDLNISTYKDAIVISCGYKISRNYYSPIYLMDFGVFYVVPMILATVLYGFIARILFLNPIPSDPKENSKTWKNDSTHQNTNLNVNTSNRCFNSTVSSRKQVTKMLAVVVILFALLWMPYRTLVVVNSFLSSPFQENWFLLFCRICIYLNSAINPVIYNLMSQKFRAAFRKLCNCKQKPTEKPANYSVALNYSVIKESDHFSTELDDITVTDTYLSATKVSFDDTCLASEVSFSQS
Nuclear receptor subfamily 1 group I member 2 (Rattus norvegicus), sequence (Q9R1A7 whole entry, looked up): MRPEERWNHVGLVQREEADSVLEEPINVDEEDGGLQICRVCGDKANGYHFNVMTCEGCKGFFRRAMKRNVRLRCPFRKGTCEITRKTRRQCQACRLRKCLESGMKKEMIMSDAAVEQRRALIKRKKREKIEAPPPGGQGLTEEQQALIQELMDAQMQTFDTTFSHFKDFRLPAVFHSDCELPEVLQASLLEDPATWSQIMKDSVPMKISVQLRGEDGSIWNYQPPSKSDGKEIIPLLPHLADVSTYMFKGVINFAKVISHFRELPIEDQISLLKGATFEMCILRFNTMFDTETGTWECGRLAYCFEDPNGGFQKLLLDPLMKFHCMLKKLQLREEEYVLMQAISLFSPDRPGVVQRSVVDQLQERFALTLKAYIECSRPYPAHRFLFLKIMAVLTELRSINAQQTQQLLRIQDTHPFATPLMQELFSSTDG

Compound | outcome [1] | outcome [2] | Potency [3] | outcome [4] | outcome [5] | Potency [6] | outcome [7] | outcome [8] | Potency [9] | Potency [10] | Potency [11] | Potency [12] | Potency [13] | outcome [14] | Potency [15] | Potency [16] | max activation [17] [%] | outcome [18] | outcome [19]
CC(C)(C)OC(=O)c1ccccc1C(=O)O | inactive | inactive | inactive | inactive | inactive | inactive | inactive | inactive | inactive | inactive | inactive | inactive | inactive | – | – | – | – | – | –
CCCCCCC(O)CO (stereo not drawn) | inactive | inactive | – | inactive | inactive | inactive | inactive | – | inactive | inactive | inactive | inactive | inactive | inactive | inactive | inactive | – | – | –
N#Cc1ccccc1C#N | inactive | inactive | – | – | inactive | inactive | inactive | inactive | – | inactive | – | inactive | inactive | inactive | – | inactive | – | – | –
C=C(C)C(=O)OCCOC1CC2CC1C1C=CCC21 (stereo not drawn) | inactive | inactive | inactive | inactive | inactive | inactive | inactive | inactive | – | 30.3 µM (active) | – | – | – | – | inactive | 42.9 µM (active) | – | – | –
Cc1cc(C)c(N)c(Cl)c1 | inactive | inactive | – | inactive | inactive | inactive | inactive | – | inactive | – | 2.83 µM (active) | inactive | – | inactive | inactive | – | – | – | –
CC(C)(O)CCCC1=CCC(C=O)CC1 (stereo not drawn) | inactive | inactive | inactive | inactive | inactive | inactive | inactive | inactive | – | 10.7 µM (active) | 38 µM (active) | inactive | 67.5 µM (active) | – | – | 60.2 µM (active) | – | – | –
CC/C=C\CCOC(=O)c1ccccc1 | inactive | inactive | inactive | inactive | inactive | inactive | inactive | inactive | inactive | inactive | – | inactive | inactive | – | inactive | inactive | – | – | –
O=C(O)CCC(=O)Nc1ccc(S(=O)(=O)Nc2nccs2)cc1 | inactive | inactive | inactive | inactive | inactive | inactive | inactive | inactive | – | – | – | inactive | – | – | – | – | – | – | –
CC(C)(C)C(=O)CCc1ccc(Cl)cc1 | inactive | inactive | inactive | inactive | inactive | inactive | inactive | inactive | inactive | 7.1 µM (active) | 22.4 µM (active) | inactive | inactive | – | inactive | – | – | – | –
CCC(=O)OCCOc1ccccc1 | inactive | inactive | inactive | inactive | inactive | inactive | inactive | inactive | inactive | – | – | inactive | – | – | inactive | inactive | – | – | –
CN(C)c1cc(NC(=O)CNC(C)(C)C)c(O)c2c1C[C@H]1C[C@H]3[C@H](N(C)C)C(=O)C(C(N)=O)=C(O)[C@@]3(O)C(=O)C1=C2O | inactive | inactive | – | – | inactive | inactive | inactive | inactive | inactive | 21.9 µM (active) | – | inactive | inactive | inactive | – | – | – | – | –
CCN(CC)CC(=O)Oc1ccc(NC(C)=O)cc1 | inactive | inactive | – | – | inactive | inactive | inactive | inactive | inactive | inactive | inactive | inactive | inactive | inactive | inactive | inactive | – | – | –
CCCCC(O)/C=C(C)/C=C/C=C/C(=O)N1CCCC1=O (stereo not drawn) | inactive | inactive | inactive | inactive | inactive | inactive | inactive | inactive | inactive | inactive | inactive | inactive | – | – | inactive | inactive | – | – | –
O=P(O)(O)C(O)(Cc1cccnc1)P(=O)(O)O | inactive | inactive | – | inactive | inactive | inactive | inactive | inactive | inactive | inactive | inactive | inactive | inactive | – | inactive | inactive | -2.56 | inactive | inactive
CCCCS | inactive | inactive | inactive | – | inactive | inactive | inactive | – | inactive | – | – | inactive | inactive | – | inactive | inactive | – | – | –
Cc1ccccc1C#N | inactive | inactive | inactive | – | – | inactive | inactive | – | inactive | inactive | – | inactive | inactive | – | – | inactive | – | – | –
CC(C)c1cc(C(C)C)cc(C(C)C)c1 | inactive | inactive | – | inactive | inactive | inactive | inactive | inactive | inactive | inactive | – | inactive | inactive | – | inactive | inactive | – | – | –
Cc1cc(=O)oc2cc(O[C@@H]3SC[C@@H](O)[C@H](O)[C@H]3O)ccc12 | inactive | inactive | – | inactive | inactive | inactive | inactive | inactive | inactive | inactive | inactive | inactive | inactive | – | inactive | inactive | – | – | –
COc1cc(C(=O)NC2CCCNC2)cc(OC)c1OC (stereo not drawn) | inactive | inactive | – | inactive | inactive | inactive | inactive | inactive | inactive | inactive | 15.5 µM (active) | inactive | inactive | – | inactive | – | – | – | –
CC(C)(C)C(=O)CC(=O)C(C)(C)C | inactive | inactive | – | inactive | inactive | inactive | inactive | inactive | inactive | inactive | inactive | inactive | inactive | – | inactive | inactive | – | – | –

Reference: PubChem BioAssay (Tox21)
